From PubChem BioAssay (NCI)
The panel holds about 83,000 compounds, 20% with a hit somewhere; the sample as a whole holds those more often.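 Interpretation: 100, growth as untreated; towards 0, rising growth inhibition; 0, no net growth; 0 to -100, cell death. Compounds scoring below 10 were considered active.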 The source made the active and inactive calls.

Assays:
Experiment in all cases: NCI-60 one-dose screen, 48 h (100 = growth as untreated, 0 = no growth, -100 = all killed)
Conditions in all cases: 10 µM unless noted
MDA-MB-435 melanoma = system: MDA-MB-435 melanoma
SW-620 colon = system: SW-620 colon
MCF7 breast = system: MCF7 breast
HCT-116 colon = system: HCT-116 colon
HCC-2998 colon = system: HCC-2998 colon
KM12 colon = system: KM12 colon
BT-549 breast = system: BT-549 breast

Measured: growth

CCCCCCCCn1ccc2cc(NC(=O)Cn3cc(CN4CCN(CC)CC4)nn3)ccc21
active: MDA-MB-435 melanoma -84% | SW-620 colon -43% | HCC-2998 colon -12.2%
inactive: MCF7 breast 38.9% | HCT-116 colon 61.8% | KM12 colon 77.8%

CC1(C)CC[C@]2(C(=O)O)CC[C@]3(C)C(=CC[C@@H]4[C@@]5(C)C[C@@H](Cc6cn([C@@H]7O[C@H](CO)[C@@H](O)[C@H](O)[C@H]7O)nn6)[C@H](O)C(C)(C)[C@@H]5CC[C@]43C)[C@@H]2C1
inactive: BT-549 breast 101% | MDA-MB-435 melanoma 104% | SW-620 colon 102% | MCF7 breast 91.4% | HCT-116 colon 96.4% | HCC-2998 colon 104% | KM12 colon 104%

N#Cc1c(N2CCOCC2)nc(=S)[nH]c1-c1ccccc1
inactive: BT-549 breast 57.7% | MDA-MB-435 melanoma 82.2% | SW-620 colon 82.1% | MCF7 breast 56.6% | HCT-116 colon 86.6% | HCC-2998 colon 79.1% | KM12 colon 77.6%

CCOC(=O)c1c(C)nc2ccccc2c1/C=C/c1ccc(OC)cc1
inactive: BT-549 breast 53.3% | MDA-MB-435 melanoma 61.7% | SW-620 colon 85.1% | MCF7 breast 63.9% | HCT-116 colon 55.7% | HCC-2998 colon 77.8% | KM12 colon 70.7%

CCN1C(=O)N(CC)C2C1NN=c1s/c(=C3\C(=O)N(CCc4ccccc4)c4ccccc43)c(=O)n12 (configuration not stated)
inactive: BT-549 breast 14.2% | SW-620 colon 23.1% | MCF7 breast 11.6% | HCC-2998 colon 13.2% | KM12 colon 13.9%
active: MDA-MB-435 melanoma -40.9% | HCT-116 colon 2.18%

NC(CSC(c1ccccc1)(c1ccccc1)c1ccc2c(c1)OCO2)C(=O)O (configuration not stated)
active: HCT-116 colon 7.34% | HCC-2998 colon 9.26%
inactive: BT-549 breast 22.7% | SW-620 colon 12.9% | MCF7 breast 10.3% | KM12 colon 13.1%

O=C(c1ccc(Cl)cc1Cl)N1c2ccccc2Sc2ccccc21
inactive: BT-549 breast 54.6% | MDA-MB-435 melanoma 47.9% | SW-620 colon 38.3% | MCF7 breast 52.4% | HCT-116 colon 22.8% | HCC-2998 colon 64.6% | KM12 colon 49.8%

CCOC(=O)C1CCN(c2ccc(N3C[C@@H](CNCc4ccc(C(=N)N)cc4)OC3=O)cc2)CC1
inactive: BT-549 breast 94.4% | MDA-MB-435 melanoma 104% | SW-620 colon 97.1% | MCF7 breast 97.2% | HCT-116 colon 98.9% | HCC-2998 colon 108% | KM12 colon 98.7%

Cc1c(Cl)cccc1C(=O)Nc1nc2c(s1)CN(C(=O)Nc1cccc(C(F)(F)F)c1)CC2
inactive: BT-549 breast 33.6% | SW-620 colon 33.4% | MCF7 breast 12.6% | HCT-116 colon 13.3% | HCC-2998 colon 11.7% | KM12 colon 14.5%
active: MDA-MB-435 melanoma -22%

COc1ccc(/C=C/C(=O)c2cc3c(N)c(C(=O)Nc4ccc(OC)cc4)sc3nc2C)cc1
inactive: BT-549 breast 24.6% | SW-620 colon 19.2% | MCF7 breast 14.3% | HCT-116 colon 16.6% | HCC-2998 colon 15.9% | KM12 colon 13.1%
active: MDA-MB-435 melanoma -23%

CCC/C(=N\NC(N)=O)C(OC)OC
inactive: BT-549 breast 110% | MDA-MB-435 melanoma 110% | SW-620 colon 110% | MCF7 breast 90.8% | HCT-116 colon 102% | HCC-2998 colon 99.3% | KM12 colon 97.7%

CCCCCn1sc(=O)n(Cc2ccc(CNC(=O)OCc3ccc4c(Cl)cc(Cl)c(O)c4n3)cc2)c1=O
inactive: BT-549 breast 71.1% | MDA-MB-435 melanoma 68% | SW-620 colon 58.4% | MCF7 breast 69.5% | HCT-116 colon 44.6% | HCC-2998 colon 95.2% | KM12 colon 57.5%

COc1ccc2cc(Cn3cc[n+](Cc4ccc5ccccc5c4)c3)ccc2c1
inactive: SW-620 colon 44.4% | MCF7 breast 40.9% | HCT-116 colon 33.7% | HCC-2998 colon 26.7%
active: MDA-MB-435 melanoma 7% | KM12 colon -23.2%

COc1cc(/C=C2\CN(S(=O)(=O)c3ccc(C)cc3)C/C(=C\c3cc(CN4CCCCC4)c(O)c(OC)c3)C2=O)cc(CN2CCCCC2)c1O
active: BT-549 breast -49% | MDA-MB-435 melanoma -82.6% | SW-620 colon -77.5% | MCF7 breast -74.4% | HCT-116 colon -70.6% | HCC-2998 colon -87.2% | KM12 colon -85.2%

O=C(N/N=C/c1ccc([N+](=O)[O-])cc1)c1ccc2nc(-c3ccc(Cl)cc3)[nH]c2c1
inactive: BT-549 breast 14% | MDA-MB-435 melanoma 47.6% | SW-620 colon 12.7% | HCT-116 colon 14.6% | HCC-2998 colon 14.9% | KM12 colon 13%
active: MCF7 breast 0.723%

Cc1c2ccccc2nc2c1ccc1cccnc12
inactive: BT-549 breast 96.3% | MDA-MB-435 melanoma 83% | SW-620 colon 93% | MCF7 breast 21.7% | HCT-116 colon 56.2% | HCC-2998 colon 87.3% | KM12 colon 78.2%

O=c1nc(Nc2nc3ccccc3s2)[nH]c(=O)c2ccccc12
inactive: BT-549 breast 97.5% | SW-620 colon 101% | MCF7 breast 92.2% | HCT-116 colon 103% | HCC-2998 colon 98.4% | KM12 colon 98.5%

O=C1/C(=C/c2ccccc2[N+](=O)[O-])COc2ccc(O)cc21
inactive: BT-549 breast 26.7% | MCF7 breast 10.9% | HCC-2998 colon 29% | KM12 colon 25.4%
active: MDA-MB-435 melanoma -34.2% | SW-620 colon -57.8% | HCT-116 colon -13.8%

N#Cc1c(Nc2ccc(F)cc2)n[nH]c1-c1cccs1
inactive: BT-549 breast 98.3% | MDA-MB-435 melanoma 99.5% | SW-620 colon 101% | MCF7 breast 80.9% | HCT-116 colon 100% | HCC-2998 colon 98.6% | KM12 colon 98.1%

O=C1OCC2=C1C(c1cccc(F)c1)c1cc3c(cc1N2CCO)OCO3 (configuration not stated)
active: MDA-MB-435 melanoma -0.149%
inactive: BT-549 breast 32.8% | SW-620 colon 15.8% | MCF7 breast 20% | HCT-116 colon 18.2% | HCC-2998 colon 77% | KM12 colon 25.3%

CCOC(=O)C1=C(c2ccccc2)N=c2s/c(=C/c3ccc(Br)cc3)c(=O)n2C1c1ccc(O)cc1 (configuration not stated)
inactive: BT-549 breast 95.3% | SW-620 colon 94.6% | MCF7 breast 77.1% | HCT-116 colon 82.3% | HCC-2998 colon 105% | KM12 colon 84.4%

COc1ccc(/C=C/C(=O)c2ccc(Nc3nc(Nc4ccc(F)cc4)nc(Nc4ccc(Cl)cc4)n3)cc2)cc1
inactive: BT-549 breast 116% | MDA-MB-435 melanoma 97.3% | SW-620 colon 104% | MCF7 breast 72.2% | HCT-116 colon 91.8% | HCC-2998 colon 51.3% | KM12 colon 166%

N#Cc1c(-c2ccccc2)cc(-c2ccccc2)n(CCCC(=O)NO)c1=O
active: MDA-MB-435 melanoma -12.4% | HCT-116 colon 7.06%
inactive: BT-549 breast 53.9% | SW-620 colon 17.3% | MCF7 breast 22.5% | HCC-2998 colon 47.4% | KM12 colon 24.9%

CCCCCCCC/C=C\CCCCCCCCOc1ccccc1CC(=O)NCC[N+]1(C)CCCCC1
inactive: BT-549 breast 47.9% | MDA-MB-435 melanoma 41.5% | SW-620 colon 61.1% | MCF7 breast 80% | HCT-116 colon 48.2% | HCC-2998 colon 57.5% | KM12 colon 22.5%

CCCCCCCCNc1cc2c3c(c1)CCCN3CCC2
inactive: BT-549 breast 20% | MCF7 breast 24.3% | HCC-2998 colon 11.8%
active: MDA-MB-435 melanoma 9.1% | SW-620 colon 9.22% | HCT-116 colon 5.39% | KM12 colon 5.45%

CCN(CC)CCOc1ccc(Nc2ncc3cc(-c4ccc(O)cc4)c(=O)n(C)c3n2)cc1
inactive: BT-549 breast 30.1% | MDA-MB-435 melanoma 61.1% | MCF7 breast 51.5% | HCT-116 colon 32% | HCC-2998 colon 86.8% | KM12 colon 37.2%
active: SW-620 colon -33.7%

O=C1/C(=C/c2ccc(C(F)(F)F)cc2)COc2ccc(O)cc21
inactive: BT-549 breast 72.8% | MDA-MB-435 melanoma 87.7% | HCT-116 colon 33.2% | HCC-2998 colon 94.1% | KM12 colon 52.2%
active: SW-620 colon 1.98% | MCF7 breast 6.03%

COc1ccc(OC)c(Nc2nnc(-c3ccc(Cl)cc3)o2)c1
inactive: BT-549 breast 81.9% | MDA-MB-435 melanoma 84.6% | SW-620 colon 86.2% | MCF7 breast 91.6% | HCT-116 colon 31.1% | HCC-2998 colon 104% | KM12 colon 66.4%

COc1ccc(-c2cn(-c3ccc(Cl)cc3)c(SCC(=O)c3ccc([N+](=O)[O-])cc3)n2)cc1
inactive: BT-549 breast 89.7% | MDA-MB-435 melanoma 79.5% | SW-620 colon 86.1% | MCF7 breast 82.4% | HCT-116 colon 74.6% | HCC-2998 colon 103% | KM12 colon 94.8%

Cc1ccc(C)n1/C=C/n1c(C)ccc1C
inactive: BT-549 breast 91% | MDA-MB-435 melanoma 91.9% | SW-620 colon 110% | MCF7 breast 106% | HCT-116 colon 104% | HCC-2998 colon 95% | KM12 colon 109%

COc1ccccc1NC(=O)c1ccc(/C=C/C(=O)c2nccn2C)cc1
active: BT-549 breast -63.5% | MDA-MB-435 melanoma -75.7% | SW-620 colon -77.7% | MCF7 breast -45.6% | HCT-116 colon -84.9% | HCC-2998 colon -85.9% | KM12 colon -73.9%

O=C1C(Cl)=C(NCCN2CCOCC2)C(=O)c2ncccc21
active: BT-549 breast -91.5% | SW-620 colon -29.5% | MCF7 breast -50% | HCT-116 colon -51.9%
inactive: HCC-2998 colon 31.8% | KM12 colon 62.9%

CC(C)CCC[C@@H](C)C1CCC2C3CCC4=C/C(=N/OCCN(C)C)CC[C@]4(C)C3CC[C@@]21C (some centres not stated)
inactive: BT-549 breast 90.5% | MDA-MB-435 melanoma 102% | SW-620 colon 91.1% | MCF7 breast 91.9% | HCT-116 colon 83.9% | HCC-2998 colon 80.8% | KM12 colon 87.4%

O=C(CCCCl)NNc1nccc(Nc2ccc(S(=O)(=O)Nc3ccncc3)cc2)n1
inactive: BT-549 breast 120% | MDA-MB-435 melanoma 107% | SW-620 colon 113% | MCF7 breast 93.4% | HCT-116 colon 97.1% | HCC-2998 colon 103% | KM12 colon 101%

N=c1sc(Cc2cc(Cl)ccc2Cl)cn1CC(=O)c1ccccc1
inactive: BT-549 breast 68.8% | SW-620 colon 21.2% | MCF7 breast 32.3% | HCT-116 colon 26.1% | HCC-2998 colon 31.6% | KM12 colon 16.1%
active: MDA-MB-435 melanoma -41.5%

COc1ccc(NC(=O)c2sc3nc4c(cc3c2N)CCCC4)cc1
active: MDA-MB-435 melanoma -20.9%
inactive: BT-549 breast 51.3% | SW-620 colon 36.7% | MCF7 breast 19.2% | HCT-116 colon 30.3% | HCC-2998 colon 52.8% | KM12 colon 25.8%

CCOC(=O)c1c(-c2ccc(Cl)cc2)c(C#N)c2c(C#N)c(N)nn2c1N
active: MDA-MB-435 melanoma 5.38%
inactive: BT-549 breast 68.5% | SW-620 colon 52.6% | MCF7 breast 37.6% | HCT-116 colon 59.5% | HCC-2998 colon 83.6% | KM12 colon 58.7%

CN1CCN(C(=O)c2cc(-c3ccc4ncnc(N5CCc6cc(F)c(Cl)cc65)c4c3)cnc2N)CC1
inactive: KM12 colon 10.7%
active: BT-549 breast -20.4% | MDA-MB-435 melanoma -2.06% | SW-620 colon 4.9% | MCF7 breast 4.21% | HCT-116 colon -30.3% | HCC-2998 colon -7.55%

CCOC(=O)c1c(C)nn(CC(O)c2ccccc2)c1NC(=O)Nc1cccc(F)c1 (configuration not stated)
inactive: BT-549 breast 96.4% | MDA-MB-435 melanoma 86.8% | SW-620 colon 82.7% | MCF7 breast 81.4% | HCT-116 colon 84% | HCC-2998 colon 94.6% | KM12 colon 82.9%
